Rab9 prom act: qHTS Assay for Rab9 Promoter Activators; Huh7 Rab9 promoter-luciferase reporter, luminescence, 24 h; Potency, µM (top dose mostly 9.22 µM), usual class: activators; 2.8% of 320,000 active; AID 485297, 2010; further: nearly all actives have a fitted effect of over 60% in size
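Huh7 cells stably carrying Rab9 promoter–luciferase reporter, plated 1500 cells/well, compound added after 2 h and incubated 24 h at 37 °C; luciferase luminescence then read after 10 min with detection reagent.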
NPC1 prom act: qHTS Assay for NPC1 Promoter Activators | Huh7 NPC1 promoter luciferase reporter, 24 h | 2.4% of 320,000 active | Potency, µM (titrated, usually from 9.22 µM), usual class: activators; further: nearly all actives have a fitted effect of over 60% in size
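NPC1 promoter–luciferase Huh7 cells; 24 h compound; luminescence.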
ELG1 repair inh: qHTS screen for small molecules that inhibit ELG1-dependent DNA repair in human embryonic kidney (HEK293T) cells expressing luciferase-tagged ELG1; Potency, µM (titrated, usually from 46.1 µM), usual class: inhibitors; HEK293T ELG1-luciferase reporter, luminescence, 16 h; DNA damage induced by 5-fluorouridine; AID 504467, 2011; 2.3% of 330,000 active; further: nearly all actives have a fitted effect of over 55% in size
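5-Fluorouridine DNA damage + compound/DMSO, 2,000 cells/well, 16 h, 37 °C/5% CO2. ONE-Glo, 30 min RT, luminescence. Readout = decrease in reporter signal.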
SMN2 splice up: qHTS Assay for Enhancers of SMN2 Splice Variant Expression; HEK293 SMN2-luciferase splicing reporter, luminescence, 30-36 h; Potency, µM (highest dose often 46.1 µM), hits mostly activators; 2.8% of 210,000 active; AID 1458, 2008; further: nearly all actives have a fitted effect of over 55% in size
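qHTS luciferase splicing reporter: luminescence rises when SMN2 exon 7 is included in transfected HEK293 cells. Compound exposure lasted 30-36 h at 37C, with 4.5 mM final sodium butyrate as control, followed by a ONE-Glo read.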
FLuc counter: qHTS profiling assay for firefly luciferase inhibitor/activator using purifed enzyme and Km concentrations of substrates (counterscreen for miR-21 project). Luciferin 4-monooxygenase (Photinus pyralis), P08659. purified FLuc, Km substrates, luminescence inhibition. Potency, µM (doses to about 57.5 µM), actives largely listed as inhibitors. 6.9% of 360,000 active. AID 588342, 2011; further: nearly all actives have a fitted effect of over 55% in size
Target sequence (P08659 whole entry, looked up): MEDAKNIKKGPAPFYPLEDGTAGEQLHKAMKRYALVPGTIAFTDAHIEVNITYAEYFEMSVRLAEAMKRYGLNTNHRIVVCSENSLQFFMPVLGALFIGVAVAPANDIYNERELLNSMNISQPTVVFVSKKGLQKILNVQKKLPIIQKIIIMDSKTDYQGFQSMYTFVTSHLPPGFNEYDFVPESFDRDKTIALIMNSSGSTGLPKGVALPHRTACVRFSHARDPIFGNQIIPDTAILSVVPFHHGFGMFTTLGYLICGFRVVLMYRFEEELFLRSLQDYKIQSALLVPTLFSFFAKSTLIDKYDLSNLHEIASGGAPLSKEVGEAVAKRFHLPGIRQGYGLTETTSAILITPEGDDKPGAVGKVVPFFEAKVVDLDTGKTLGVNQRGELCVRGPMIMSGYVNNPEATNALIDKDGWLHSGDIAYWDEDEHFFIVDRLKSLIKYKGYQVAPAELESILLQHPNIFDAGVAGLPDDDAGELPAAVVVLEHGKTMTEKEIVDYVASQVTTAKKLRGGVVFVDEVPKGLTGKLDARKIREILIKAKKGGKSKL
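Purified P. pyralis luciferase, 10 nM final, with Km-level 10 uM D-luciferin and 10 uM ATP in 50 mM Tris acetate pH 7.5, 10 mM Mg acetate, 0.01% Tween-20, 0.05% BSA; 6-point qHTS titration about 60 µM downward; luminescence read.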
ELG1 genotoxic: qHTS screen for small molecules that induce genotoxicity in human embryonic kidney (HEK293T) cells expressing luciferase-tagged ELG1; HEK293T ELG1-luciferase reporter, luminescence, 16 h; Potency, µM (top dose mostly 46 µM), hits mostly activators; 1.3% of 330,000 active; AID 504466, 2011; further: nearly all actives have a fitted effect of over 60% in size
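ELG1-luciferase HEK293T cells, 2,000/well; compound pinned in; 16 hr, 37 °C, 5% CO2; ONE-Glo, 30 min RT; luminescence on CCD imager.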
A number is an active result; – = inactive; ? = inconclusive; · = not tested or not shown; [ ] = remark or other dose. Compounds with a hit are over-represented: about 9.4% of the library has one in this group of screens. The call rests on the fitted dose curve; in most records, active means well fitted curve in the direction sought with a large enough effect; inconclusive means small, poorly fitted or top-dose-only effect, or another doubt; inactive means no such curve, though single readings can be large; an effect the other way counts as inactive or inconclusive.

SMILES	Rab9 prom act	NPC1 prom act	ELG1 repair inh	SMN2 splice up	FLuc counter	ELG1 genotoxic
CCc1nnc(NS(=O)(=O)c2ccc(NC(=O)c3ccc(Cl)cc3)cc2)s1	–	–	?	–	19µM	–
COc1ccc(/C=N/Nc2nc(-c3cccnc3)nc3ccccc23)c(OC)c1	–	–	?	·	2.4µM	–
Cc1ccc2c(c1)c1c(n2C)-c2[nH]ncc2CC1	–	–	?	–	13µM	–
Cc1ccc(-c2csc(NC(=O)c3cccc(N4C(=O)CCC4=O)c3)n2)o1	–	–	–	–	9.5µM	–
CCn1c(C(=O)N2CCC(C(=O)N3CCN(c4ccccn4)CC3)CC2)cc2sccc21	–	–	13µM	–	–	–
Cc1cc(C2=NNC(=NCCc3ccccc3)SC2)c(C)n1CC1CCCO1 (stereo unspecified)	?	–	?	–	15µM	–
CC(C)c1ccc(NC(=O)N(CCc2nc3ccccc3[nH]2)C2CCCC2)cc1	–	–	?	–	7.6µM	–
CC(=O)Nc1ccc2nc(NC(=O)COc3ccc(C)cc3)sc2c1	–	–	–	–	–	–
COc1ccc(COc2cc(-c3cccc(OC)c3)nc3ccc(NC(=O)c4ccccc4)cc23)cc1	–	–	6.51µM	–	–	–
Cc1ccc(NC(=O)C2CCN(S(=O)(=O)c3ccc4c(c3)NC(=O)C(C)S4)CC2)cc1Cl (stereo unspecified)	–	–	13µM	·	–	–
Cc1ccc(S(=O)(=O)c2cn(CC(=O)Nc3ccccc3)c3cc4c(cc3c2=O)OCO4)cc1	·	·	·	–	–	·
O=C(/C=C/c1cccc(F)c1)Nc1nccs1	1.8µM	2µM	?	11µM	9.5µM	?
Cc1ccc(C(=O)OCC(=O)c2ccccc2)cc1	0.56µM	0.32µM	?	·	1.9µM	0.58µM
COc1ccc(-n2ccn(Cc3ccc(C)cc3)c(=O)c2=O)cc1OC	·	·	·	·	–	·
Cc1nnc(N2CCN(c3cccc(C(F)(F)F)c3)CC2)c2c1nnn2Cc1ccccc1	·	·	·	–	–	·
CC(C)(C)c1ccc(C(=O)Nn2cnnc2)cc1	–	–	–	·	24µM	–
CC1CCN(c2ccc(-c3cccs3)nn2)CC1	1.4µM	?	?	·	0.076µM	0.23µM
CCSc1nnc(NC(=O)c2cc3c(s2)CCCC3)s1	1.58µM	2.51µM	?	?	?	–
COCCN1C(=O)/C(=C/c2ccc(Oc3ccc([N+](=O)[O-])cn3)c(OC)c2)SC1=Nc1ccccc1	–	–	2.6µM	–	–	–
CCN(CC)c1ccc(/C=N/OCC(=O)Nc2cccc(C)c2)cc1	–	–	–	–	12µM	–
O=[N+]([O-])c1ccccc1CSc1nc2ccccc2o1	?	?	?	20µM	19µM	?
O=C(CS(=O)(=O)Cc1ccccc1)Nc1nc2c(s1)CCCC2	–	–	–	–	–	–
COc1ccc(-c2nnc(SCC(=O)N3CCOCC3)o2)cc1	4.5µM	?	?	14µM	21µM	21µM
COCC(C)n1c(C)cc(C(=O)COC(=O)c2oc3ccccc3c2C)c1C (stereo unspecified)	–	–	?	–	?	–
Nc1c(-c2ccccc2)c(CSc2nc3ccccc3[nH]2)nn1-c1ccc(Cl)cc1	–	–	6.5µM	–	–	–
SMILES	Rab9 prom act	NPC1 prom act	ELG1 repair inh	SMN2 splice up	FLuc counter	ELG1 genotoxic
CC(=O)c1cnc2c(-c3ccc(Cl)cc3)c(C)nn2c1C	–	–	–	–	–	–
Cc1ccccc1NC(=O)c1ccc2c(O)c(S(=O)(=O)c3ccccc3)c(=O)[nH]c2c1	–	–	–	·	?	–
COc1cc(NCCC(=O)O)c2ncccc2c1	·	·	·	–[9.22 µM]	·	·
CCC1CN(C(=O)N2CCC(C(=O)NCCc3ccccc3Cl)CC2)c2cc(C)ccc2O1 (stereo unspecified)	·	·	·	·	–	·
CC(C)CCNC(=O)Nc1ccc2c(c1)N(Cc1ccccc1)C(=O)c1ccccc1S2	·	·	·	–	–	·
Cc1nn(-c2ccccc2)c(OC(=O)c2ccccc2F)c1S(=O)(=O)c1ccccc1	·	·	·	–	?	·
O=C(CCC(=O)N1CC2CCCN2c2ccccc21)NCc1ccc(F)cc1 (stereo unspecified)	·	·	·	·	–	·
NCCCc1c(-c2ccccc2)nc(N)[nH]c1=O	·	·	·	–[9.22 µM]	·	·
O=C(COC(=O)CNS(=O)(=O)c1ccc(F)c(F)c1F)NCCc1ccccc1	?	?	?	·	5.4µM	?
CC(=O)N1CCC2(CCCN(c3ccccn3)C2)CC1	·	·	·	–	·	·
O=C(N/N=C/c1ccc(-c2cccc(C(F)(F)F)c2)o1)c1ccccc1O	–	–	?	–	–	–
COc1ccc2c(c1)c1c(c(=O)n(-c3ccccc3C)c(=O)n1CC(=O)NCc1ccc(C)cc1)n2C	·	·	·	·	–	·
O=C(Nc1nnc(-c2ccc(Br)cc2)o1)c1ccco1	?	–	?	·	2.69µM	–
CN(c1ccccc1)S(=O)(=O)c1cc(C(=O)N2CCN(c3ccccn3)CC2)ccc1Cl	–	–	14.6µM	–	–	–
Cc1occc1C(=O)NCCc1cccc(Cl)c1	3.98µM	?	?	?	21.3µM	?
Cc1ccc(S(=O)(=O)c2nnn3c2nc(N2CCN(c4ccc(F)cc4)CC2)c2cc(Cl)ccc23)cc1C	·	·	·	–	–	·
Cc1ccc2c(c1)cc(C(=O)NCc1ccc(F)cc1)n2C	·	·	·	·	–	·
CCC1Oc2ccccc2N(CC(=O)NCCN2C(C)CCCC2C)C1=O (stereo unspecified)	–	–	–	10µM	–	–
COc1cc(/C=N/NC(=Nc2ccc(C)cc2)c2nc3ccccc3s2)ccc1O	?	–	?	–	2.69µM	2.59µM
COc1ccccc1OCCSc1nc(N)cc(N)n1	–	–	?	?	?	–
Cn1c(/N=C/c2cc(Cl)ccc2O)nc2ccccc21	–	–	–	–	–	–
COc1ccccc1NC(=S)N(Cc1ccco1)Cc1cc2cc(C)ccc2[nH]c1=O	–	–	16µM	–[1.84 µM]	–	–
COc1ccccc1C/C(N)=N/OC(=O)c1ccc2c(c1)OCO2	–	–	–	–	?	–
O=C(Nc1ccc(-c2nc3cccnc3s2)cc1)C1CCCO1 (stereo unspecified)	0.1µM	0.126µM	?	1.12µM	0.601µM	?
CN(C)S(=O)(=O)Oc1cccc(C(=O)Nc2ccc(Cl)cc2)c1	?	?	?	–	3.4µM	–
